Records with an inconclusive call do not appear. The source made the active and inactive calls. The call rests on the fitted dose curve; in most records, active means well fitted cell-killing curve with a large enough effect; inconclusive means small, poorly fitted or top-dose-only effect; inactive means flat fitted curve, though single readings scatter.
Assay: Cell Viability - LYMP2-002 (AID 977);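 further: compound exposure lasted 24 h at 37 °C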;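 on activity change, negative = cytotoxic: plate controls were DMSO only for no effect and 92 µM tetraoctylammonium bromide for full effect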
Details: LYMP2-002 lymphoblastoid cell viability, qHTS; series mostly up to 92.2 µM; activity change, negative = cytotoxic: at the top concentration
Text: NIH Chemical Genomics Center [NCGC]
NIH Molecular Libraries Screening Centers Network [MLSCN]
National Institutes of Environmental Health Sciences [NIEHS]
National Toxicology Program [NTP]
We have developed a 1536-well cell-based assay for quantitative high throughput screening (qHTS) against a number of cell lines to determine in vitro cytotoxicity of small molecules. This particular assay uses a human lymphoblastoid cell line (LYMP2-002) purchased from Coriell Institute for Medical Research.
NCGC Assay Protocol Summary:
The CellTiter-Glo luminescent cell viability assay (Promega) is a homogeneous method to measure the number of viable cells in culture. The end point readout of this assay is based on quantitation of intracellular ATP, an indicator of metabolic activity, using the luciferase reaction. Luciferase catalyzes the oxidation of beetle Luciferin to oxyluciferin and light in the presence of ATP. The luminescent signal is proportional to amount of ATP present.
Using the CellTiter-Glo luminescent cell viability assay, the amount of cellular ATP was measured in the lymphoblastoid cell line with complete culture medium following compound treatment for 24 hours. The assay was performed in opaque white Kalypsys 1536-well plates. In the screen, tetraoctylammonium bromide was used as positive control. Library compounds were measured for their ability to cause acute toxicity in the cell line, as reflected by a decrease in intracellular ATP levels, in a concentration-dependent manner. […] AC50 values were determined from concentration-response data modeled with the standard Hill equation.
qHTS protocol for CellTiter Glo lymphoblastoid cellular assay
[Step] [Parameter] [Value] [Description]
1. Reagent; 5 uL; 2500 lymphoblastoid cells/well
2. Time; 5 hr; 37 C incubation
4. Controls; 23 nL; Tetraoctylammonium bromide 6.4pM to 92 uM
5. Time; 24 hr; 37 C incubation
6. Reagent; 5 uL; CellTiter Glo reagent
7. Time; 30 min; Room Temperature
8. Detection; Luminescence; Viewlux plate reader
Keywords: cell viability, cytotoxicity, lymphoblastoid cell line, luminescence, NTPHTS, NTPHTS_NCGC, NIEHS, DSSTox, MLSMR, MLSCN, NIH Roadmap, qHTS, NCGC
Potency means the concentration at half of the fitted maximal effect.

| Structure (SMILES) | activity change, negative = cytotoxic | Potency |
| --- | --- | --- |
| COc1cc(CNC(=O)CCCC/C=C/C(C)C)ccc1O | -14.7% (inactive) | – |
| c1ccc2sc(SSc3nc4ccccc4s3)nc2c1 | -3.23% (inactive) | – |
| CN(C)c1ccc(C(=C2C=CC(=[N+](C)C)C=C2)c2ccccc2)cc1 | – | 0.398 µM (active) |
| CCCCCCCCCCCCCCCCCC(=O)O | 3.04% (inactive) | – |
| COc1cc(/C=C/C(=O)CC(=O)/C=C/c2ccc(O)c(OC)c2)ccc1O | – | 39.8 µM (active) |
| CN(C)c1ccc(N=NS(=O)(=O)O)cc1 | -15.3% (inactive) | – |
| NCCO | -0.376% (inactive) | – |
| Nc1nc2ccc([N+](=O)[O-])cc2s1 | -31.6% (inactive) | – |
| Nc1ccc(O)c(C(=O)O)c1 | -5.8% (inactive) | – |
| Nc1ccc(O)c([N+](=O)[O-])c1 | -11.7% (inactive) | – |
| S=c1[nH]c2ccccc2s1 | -1.74% (inactive) | – |
| Nc1ccc([N+](=O)[O-])cc1O | -13.6% (inactive) | – |
| CC(C)NCC(O)COc1cccc2ccccc12 (stereo unspecified) | -15.2% (inactive) | – |
| CN(C)CCC(c1ccc(Cl)cc1)c1ccccn1 (stereo unspecified) | 1.25% (inactive) | – |
| O=c1cc(-c2ccccc2)oc2ccccc12 | -2.68% (inactive) | – |
| CN1CCC[C@H]1c1cccnc1 | -1.18% (inactive) | – |
| CC1(C)S[C@@H]2[C@H](NC(=O)[C@H](N)c3ccccc3)C(=O)N2[C@H]1C(=O)O | -4.91% (inactive) | – |
| C#C[C@]1(O)CC[C@H]2[C@@H]3CCc4cc(O)ccc4[C@H]3CC[C@@]21C | -14.6% (inactive) | – |
| O=C(O)/C=C\C(=O)O | 10.7% (inactive) | – |
| CCCOC(=O)c1ccc(O)cc1 | – | inactive |
| O=C(O)c1cc(O)c(O)c(O)c1 | -5.46% (inactive) | – |
